The record followed here is PubChem BioAssay (NCATS).

Assay [1] in a line: Primary qHTS for inhibitors of nuclear receptor binding SET domain protein 2 (NSD2) in an RCH-ACV wild type WT cells (2C) (AID 1645877). Note: nearly all actives have a fitted effect of over 70% in size. Note: potency is the fitted concentration of half-maximal effect. The following applies: RCH-ACV NSD2 WT (2C) viability, CellTiter-Glo, 72 h; series mostly up to 44.9 µM.
Assay [2] concerns the target Papain (Carica papaya) (UniProt P00784). Description: Primary qHTS assay for inhibitors of the protease papain (AID 1645873). For activity change, negative = inhibition: % is set by controls: 0 for no effect and ±100 for the full control effect.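 Note: papain turnover of Z-FR-AMC read as the AMC fluorescence gain over 10 min.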 Note: potency is the fitted concentration of half-maximal effect. The conditions noted are these: papain Z-FR-AMC cleavage, AMC fluorescence; series mostly up to 49.8 µM. Background: In qHTS, concentration-response curves come from the screen itself.
Assay [3] is described as follows: Primary qHTS for inhibitors of nuclear receptor binding SET domain protein 2 (NSD2) in an isogenic RCH-ACV NSD2 p.E1099K mutant (9B) (AID 1645876). Note: nearly all actives have a fitted effect of over 70% in size. Note: potency is the fitted concentration of half-maximal effect. The conditions noted are these: RCH-ACV (leukaemia line) NSD2 E1099K (9B) viability, CellTiter-Glo, 72 h; series mostly up to 44.9 µM.
For assay [4], the target named is Cytochrome P450 2C9 (Homo sapiens) (UniProt P11712). Description: Cytochrome P450 family 2 subfamily C member 9 (CYP2C9) small molecule antagonists: luciferase biochemical (cell-free) qHTS assay (AID 1645842; active = well fitted curve in the direction sought with a large enough effect in the repeat runs; an effect the other way counts as inactive or inconclusive; note: % is set by controls: 0 for no effect and ±100 for the full control effect; nearly all actives have a fitted effect of over 55% in size). The following applies: P450-Glo CYP2C9 enzyme assay, luciferin luminescence; series mostly up to 57.4 µM. The method in brief: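 P450-Glo CYP2C9 system: proluciferin substrate with enzyme in mix containing 0.4% BSA, 10 min at room temperature, then NADPH regeneration solution added and incubated 1 h at 37C. Detection reagent stopped reaction; luminescence read after 20 min as RLU.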

In assay [5] the target is Rap guanine nucleotide exchange factor 3 (Homo sapiens) (UniProt O95398). Description: Confirmatory qHTS for antagonist of cAMP-regulated guanine nucleotide exchange factor 3 (EPAC1) (AID 1645880).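 Note: plate controls were DMSO only for no effect and full effect of the ATA control for full effect; nearly all actives have a fitted effect of over 55% in size.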 The conditions noted are these: EPAC1 Rap1B-BODIPY-GDP exchange, fluorescence; series mostly up to 115 µM. The method in brief: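 Released BODIPY-GDP fluoresces less than Rap1-bound BODIPY-GDP; the signal is followed at 480/540 nm at 5-min intervals over 30 min, after 5 min at room temperature. Reactions contain 100 nM EPAC1, 250 nM RAP1B-BODIPY-GDP and 50 uM GDP; results are normalized to ATA and DMSO.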

Assay [6] shares this target. Description: Confirmatory qHTS for agonist of cAMP-regulated guanine nucleotide exchange factor 3 (EPAC1) (AID 1645881).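 Note: EPAC1 catalysed release of BODIPY-GDP from Rap1B seen as fluorescence loss; nearly all actives have a fitted effect of over 75% in size.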 The conditions noted are these: EPAC1 Rap1B BODIPY-GDP exchange fluorescence, 100% = cAMP control response; series mostly up to 154 µM.
In assay [7] the target is Rap guanine nucleotide exchange factor 4 (Homo sapiens) (UniProt Q8WZA2). In words: Confirmatory qHTS for agonist of cAMP-regulated guanine nucleotide exchange factor 4 (EPAC2) (AID 1645884).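 Note: nucleotide exchange releases bodipy-GDP from Rap1 and this lowers its fluorescence; % is set by controls: 0 for no effect and ±100 for the full control effect; nearly all actives have a fitted effect of over 65% in size.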 The conditions noted are these: EPAC2 GEF activity, Rap1B-BODIPY-GDP fluorescence; series mostly up to 154 µM.
For assay [8] the target is unchanged. Description: Confirmatory qHTS for antagonist of cAMP-regulated guanine nucleotide exchange factor 4 (EPAC2) (AID 1645885). Note: % is set by controls: 0 for no effect and ±100 for the full control effect; nearly all actives have a fitted effect of over 25% in size. The conditions noted are these: EPAC2 Rap1B-BODIPY-GDP exchange fluorescence, biochemical; series mostly up to 114 µM.
For assay [9], the target named is Catechol O-methyltransferase (Homo sapiens) (UniProt P21964). Description: Confirmatory Screen for Target Class Profiling of Small Molecule Inhibitors of Methyltransferases (AID 1745852). For activity change, negative = inhibition: % is set by controls: 0 for no effect and ±100 for the full control effect. The following applies: MTase-Glo luminescence, SAH detection, recombinant enzyme; measured here: COMT max response; stronger effect = lower value.
Assay [10] concerns the target Guanidinoacetate N-methyltransferase (Homo sapiens) (UniProt Q14353). The description is as above. The conditions noted are these: MTase-Glo luminescence, SAH detection, recombinant enzyme; at 57.3 µM (top of the series).
Assay [11] deals with Nicotinamide N-methyltransferase (Homo sapiens) (UniProt P40261). The description is as above. The conditions noted are these: MTase-Glo luminescence, SAH detection, recombinant enzyme; measured here: NNMT max response; stronger effect = lower value.
Assay [12] has as its target Phenylethanolamine N-methyltransferase (Homo sapiens) (UniProt P11086). The assay is described as above. The conditions noted are these: MTase-Glo luminescence, SAH detection, recombinant enzyme; measured here: PNMT max response; stronger effect = lower value.
The nature of assay [13]: NCATS anti-infectives library activity on the primary C. elegans qHTS viability assay (AID 1745855; calls by dose curve; note: potency is the fitted concentration of half-maximal effect). The conditions noted are these: C. elegans worm area imaging, day 7; series mostly up to 83.3 µM. The method in brief: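 Titration-based screen in worms: eggs hatched overnight in M9, L1 larvae fed TOP10 capsules in S medium with compound, incubated 21 °C for 7 days; fluorescent objects gated by size and intensity at days 0, 3 and 7.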

Several values for one entry are separate records, joined by “and”; a condition that tells them apart may be missing. Equal entries are not always repeated. Results filed as inconclusive are left out. More than one record can exist for a structure, and the calls need not agree. Activity calls are given as the source filed them. Unless noted, calls come from the whole dose curve; as a rule, active = well fitted curve in the direction sought with a large enough effect; inconclusive = small, poorly fitted or top-dose-only effect, or another doubt; inactive = no such curve, though single readings can be large; an effect the other way counts as inactive or inconclusive.

Chain of Papain (Carica papaya) (P00784 whole entry, looked up, the tested form may be a part): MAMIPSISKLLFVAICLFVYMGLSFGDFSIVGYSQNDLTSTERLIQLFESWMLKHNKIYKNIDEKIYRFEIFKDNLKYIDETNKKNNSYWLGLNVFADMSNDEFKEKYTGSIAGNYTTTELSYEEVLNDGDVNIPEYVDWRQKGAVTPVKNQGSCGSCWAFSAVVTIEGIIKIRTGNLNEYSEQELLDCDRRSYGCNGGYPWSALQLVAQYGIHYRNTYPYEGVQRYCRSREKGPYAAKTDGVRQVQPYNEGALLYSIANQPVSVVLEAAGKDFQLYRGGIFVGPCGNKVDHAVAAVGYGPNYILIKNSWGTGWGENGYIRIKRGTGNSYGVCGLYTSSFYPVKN
Chain of Phenylethanolamine N-methyltransferase (Homo sapiens) (P11086 whole entry, looked up): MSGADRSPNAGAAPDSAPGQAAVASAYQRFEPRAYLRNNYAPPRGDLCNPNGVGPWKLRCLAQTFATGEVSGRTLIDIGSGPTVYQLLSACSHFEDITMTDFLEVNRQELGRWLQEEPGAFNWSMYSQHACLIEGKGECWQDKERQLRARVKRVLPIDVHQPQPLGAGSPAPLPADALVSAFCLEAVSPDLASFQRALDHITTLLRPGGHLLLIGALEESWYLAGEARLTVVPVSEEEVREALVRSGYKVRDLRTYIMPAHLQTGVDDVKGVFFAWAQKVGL
Chain of Rap guanine nucleotide exchange factor 4 (Homo sapiens) (Q8WZA2 whole entry, looked up): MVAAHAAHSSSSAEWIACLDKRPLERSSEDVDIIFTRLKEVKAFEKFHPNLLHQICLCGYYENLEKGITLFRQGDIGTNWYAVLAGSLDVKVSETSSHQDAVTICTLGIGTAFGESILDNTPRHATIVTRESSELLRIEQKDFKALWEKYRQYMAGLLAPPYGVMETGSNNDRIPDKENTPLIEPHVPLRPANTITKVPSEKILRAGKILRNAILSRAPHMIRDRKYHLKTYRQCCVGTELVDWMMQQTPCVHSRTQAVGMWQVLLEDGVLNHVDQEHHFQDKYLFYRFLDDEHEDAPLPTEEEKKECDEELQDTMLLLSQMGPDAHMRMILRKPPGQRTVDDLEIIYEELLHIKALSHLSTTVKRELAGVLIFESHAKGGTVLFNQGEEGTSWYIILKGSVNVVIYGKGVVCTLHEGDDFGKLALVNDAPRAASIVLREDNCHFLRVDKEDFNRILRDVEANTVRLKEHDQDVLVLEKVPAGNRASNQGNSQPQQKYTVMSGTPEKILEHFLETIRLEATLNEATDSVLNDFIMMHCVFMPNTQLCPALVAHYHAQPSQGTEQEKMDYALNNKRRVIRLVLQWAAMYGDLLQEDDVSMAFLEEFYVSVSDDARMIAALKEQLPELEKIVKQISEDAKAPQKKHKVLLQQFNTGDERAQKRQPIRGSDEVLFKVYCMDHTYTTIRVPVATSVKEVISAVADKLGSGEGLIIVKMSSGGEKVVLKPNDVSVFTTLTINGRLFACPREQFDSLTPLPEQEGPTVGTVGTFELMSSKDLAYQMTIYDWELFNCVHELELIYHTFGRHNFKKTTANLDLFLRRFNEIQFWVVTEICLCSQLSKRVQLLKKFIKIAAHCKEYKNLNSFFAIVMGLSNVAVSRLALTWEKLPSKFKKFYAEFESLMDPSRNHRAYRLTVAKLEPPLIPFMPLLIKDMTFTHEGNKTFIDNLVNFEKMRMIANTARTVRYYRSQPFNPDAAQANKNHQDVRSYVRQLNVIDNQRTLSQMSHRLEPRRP
Chain of Rap guanine nucleotide exchange factor 3 (Homo sapiens) (O95398 whole entry, looked up): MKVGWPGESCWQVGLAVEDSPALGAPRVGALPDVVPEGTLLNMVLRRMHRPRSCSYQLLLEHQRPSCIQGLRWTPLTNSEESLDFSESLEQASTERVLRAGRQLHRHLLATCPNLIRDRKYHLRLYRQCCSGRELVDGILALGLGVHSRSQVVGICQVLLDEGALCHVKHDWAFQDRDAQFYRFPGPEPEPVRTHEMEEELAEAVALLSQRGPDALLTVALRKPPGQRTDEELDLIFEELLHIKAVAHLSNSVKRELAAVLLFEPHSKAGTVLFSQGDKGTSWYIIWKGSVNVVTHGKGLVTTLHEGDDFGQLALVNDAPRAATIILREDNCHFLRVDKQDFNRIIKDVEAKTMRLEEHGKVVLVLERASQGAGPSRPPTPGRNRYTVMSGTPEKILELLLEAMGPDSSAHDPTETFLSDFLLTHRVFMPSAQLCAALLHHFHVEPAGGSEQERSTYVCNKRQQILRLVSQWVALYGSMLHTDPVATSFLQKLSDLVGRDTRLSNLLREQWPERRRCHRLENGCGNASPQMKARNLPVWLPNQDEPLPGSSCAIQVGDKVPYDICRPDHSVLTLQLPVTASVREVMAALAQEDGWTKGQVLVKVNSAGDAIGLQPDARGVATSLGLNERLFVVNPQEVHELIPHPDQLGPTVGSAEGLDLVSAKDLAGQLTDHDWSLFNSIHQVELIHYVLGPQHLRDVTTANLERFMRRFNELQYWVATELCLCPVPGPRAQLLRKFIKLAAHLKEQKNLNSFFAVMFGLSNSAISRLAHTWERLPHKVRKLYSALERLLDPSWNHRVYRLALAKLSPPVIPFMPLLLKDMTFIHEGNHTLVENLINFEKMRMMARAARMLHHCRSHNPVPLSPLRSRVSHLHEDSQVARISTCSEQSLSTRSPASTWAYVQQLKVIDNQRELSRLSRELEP
Chain of Cytochrome P450 2C9 (Homo sapiens) (P11712 whole entry, looked up): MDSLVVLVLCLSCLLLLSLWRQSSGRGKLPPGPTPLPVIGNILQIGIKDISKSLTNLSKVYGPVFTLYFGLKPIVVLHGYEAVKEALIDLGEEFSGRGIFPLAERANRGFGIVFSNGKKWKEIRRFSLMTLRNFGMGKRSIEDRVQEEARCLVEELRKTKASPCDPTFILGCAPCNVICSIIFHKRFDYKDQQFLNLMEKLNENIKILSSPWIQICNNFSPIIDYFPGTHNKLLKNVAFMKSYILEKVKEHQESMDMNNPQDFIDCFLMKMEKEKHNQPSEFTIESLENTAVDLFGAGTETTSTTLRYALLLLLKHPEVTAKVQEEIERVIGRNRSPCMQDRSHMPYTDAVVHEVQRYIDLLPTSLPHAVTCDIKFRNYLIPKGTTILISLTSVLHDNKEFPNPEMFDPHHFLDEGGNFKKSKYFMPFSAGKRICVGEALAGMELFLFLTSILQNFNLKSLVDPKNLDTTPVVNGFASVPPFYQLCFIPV
Chain of Catechol O-methyltransferase (Homo sapiens) (P21964 whole entry, looked up): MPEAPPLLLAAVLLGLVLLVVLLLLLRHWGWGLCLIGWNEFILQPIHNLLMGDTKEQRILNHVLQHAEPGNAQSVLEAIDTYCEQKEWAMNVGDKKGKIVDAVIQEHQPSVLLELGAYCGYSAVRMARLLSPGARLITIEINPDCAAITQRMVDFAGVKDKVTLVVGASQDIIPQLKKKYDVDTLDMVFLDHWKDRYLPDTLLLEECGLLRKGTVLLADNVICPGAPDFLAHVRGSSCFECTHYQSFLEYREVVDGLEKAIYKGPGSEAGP
Chain of Nicotinamide N-methyltransferase (Homo sapiens) (P40261 whole entry, looked up): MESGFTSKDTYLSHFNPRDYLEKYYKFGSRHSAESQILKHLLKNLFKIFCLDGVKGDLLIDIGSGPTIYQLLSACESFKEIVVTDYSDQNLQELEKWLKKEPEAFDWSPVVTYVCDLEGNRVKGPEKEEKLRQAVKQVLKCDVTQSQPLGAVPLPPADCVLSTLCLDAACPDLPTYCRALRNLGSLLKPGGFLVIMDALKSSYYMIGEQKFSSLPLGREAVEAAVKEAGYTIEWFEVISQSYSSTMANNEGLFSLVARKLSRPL

On to `COc1cc2c(cc1OC)C(=O)C(CC1CCN(Cc3ccccc3)CC1)C2` (stereo not drawn), for which, in [1], the Potency is 21.1 µM (active).
In the case of `Oc1c(I)cc(Cl)c2cccnc12`, the Potency in [1] is 8.41 µM (active).
As to `CCCn1c(=O)[nH]c(=O)c2[nH]cnc21`, in assay [2], the Potency result is “inactive”.
Consider `CN=C(NC#N)NCCSCc1csc(N=C(N)N)n1`, for which the Potency entry in assay [3] and in assay [1] was “inactive” in each case.
As to `CC/C(=C(/CC)c1ccc(O)cc1)c1ccc(O)cc1`, in [3], the Potency entry was “inactive”. For the same compound, the Potency in [1] was 10.6 µM (active) and inactive.
In the case of `CC(=O)OCC(=O)[C@@]1(O)CC[C@H]2[C@@H]3CCC4=CC(=O)C=C[C@]4(C)[C@H]3[C@@H](O)C[C@@]21C`, the Potency result in assay [4] is “inactive”. Further, the Potency in [1] was 18.8 nM (active) and 183 nM (active).
For `COc1cc2c(cc1O)CC[C@@H]1[C@@H]2CC[C@]2(C)[C@@H](O)CC[C@@H]12`, the Potency result in [2], in assay [5], in assay [7] and in assay [8] was “inactive” in each case. The Potency in assay [3] is 742 nM (active); in assay [1] it was 0.59 µM (active). Also, in assay [6], the outcome was “inactive”.
As to `CN(C)CCCOc1nn(Cc2ccccc2)c2ccccc12`, the Potency is 9.44 µM (active) and 25.8 µM (active) in assay [3]; 10.6 µM (active) and 14.5 µM (active) in assay [1].
As for `CC1(C)CCC(NC(=O)[C@@H](N)CCC(=O)O)CC1`, in [2], the Potency result is “inactive”.
For the compound `COc1cc(C=C2CCC/C(=C\c3ccc(O)c(OC)c3)C2=O)ccc1O`, the Potency was 237 nM (active) in [3] and 0.188 µM (active) in [1].
On to `CC(=O)OCC(=O)[C@@]12OC(C)(C)O[C@@H]1C[C@H]1[C@@H]3C[C@H](F)C4=CC(=O)C=C[C@]4(C)[C@@]3(F)[C@@H](O)C[C@@]12C`, for which the Potency result in assay [3] is “inactive”. Besides, in assay [1], the Potency is 0.9 nM (active) and inactive.
Take `COc1cc(NS(C)(=O)=O)ccc1Nc1c2ccccc2nc2ccccc12`: the Potency in [2] was 22.4 µM (active); in assay [3], 417 nM (active); in assay [1], 0.332 µM (active).
Take `Cc1ccc(Nc2c(F)cccc2Cl)c(CC(=O)O)c1`: in assay [1], the Potency result is “inactive”.
Turning to `C[C@@H]1C(=O)NC2=Nc3cccc(Cl)c3CN21`, the Potency result in assay [2] was “inactive”.
On to `O=C1CCC(c2ccc(-n3ccnc3)cc2)=NN1`, for which the Potency result in [2] is “inactive”.
In the case of `CC[C@H](C)C(=O)O[C@H]1CCC=C2C=C[C@H](C)[C@H](CC[C@@H]3C[C@@H](O)CC(=O)O3)[C@H]21`, in [2], the Potency entry was “inactive”. The Potency in assay [3] was 14800 nM (active); in [1], 14.8 µM (active). Besides, the activity in assay [9] was -80.2%; in assay [11], -8.02%; in [12], -5.04%. In addition, in [10], the activity change, negative = inhibition was -3.09%.
With `COC(=O)[C@H]1[C@H]2C[C@H]3c4[nH]c5ccccc5c4CCN3C[C@H]2CC[C@@H]1O`, the Potency result in assay [2] was “inactive”.
Consider `COc1cccc2c1C(=O)c1c(O)c3c(c(O)c1C2=O)C[C@@](O)(C(=O)CO)C[C@@H]3O[C@H]1C[C@H](N)[C@H](O)[C@H](C)O1`, for which the Potency result in [4] is “inactive”. The Potency is 188 nM (active) and 33.2 nM (active) in assay [3]; 150 nM (active) and 26.3 nM (active) in [1]; 23 µM (active) in assay [13].
Turning to `CC(=O)O[C@H]1C[C@@H]2CC[C@@H]3[C@H](CC[C@@]4(C)[C@H]3C[C@H]([N+]3(C)CCCCC3)[C@@H]4OC(C)=O)[C@@]2(C)C[C@@H]1[N+]1(C)CCCCC1`, the Potency result in assay [2] was “inactive”.
`CC(C)(Oc1ccc(Cl)cc1)C(=O)O`: the Potency entry in assay [3] and in [1] was “inactive” throughout.
In the case of `CC(C)(C)CC(C)(C)c1ccc(OCCOCC[N+](C)(C)Cc2ccccc2)cc1`, the Potency in assay [3] is 1.19 µM (active) and 1.83 µM (active); in assay [1] it was 944 nM (active) and 1.63 µM (active). Further, the figures for the activity in assay [9], in assay [11] and in assay [12] were -13.4%, -59.7% and -7.81%, respectively. In addition, the activity change, negative = inhibition in [10] was -8.7%.
With `N[C@H](Cc1c[nH]c2ccccc12)C(=O)O`, the Potency entry in assay [3] and in assay [1] was “inactive” throughout.
`N[C@@H](Cc1cnc[nH]1)C(=O)O`: the Potency result in assay [2] is “inactive”.
